PubChem BioAssay (EPA / NIEHS)
Inconclusive results are not listed. Active and inactive are the calls of the source. How the source made its calls: active means hit-call score of the fitted dose curve at least 0.9, where 1 is the maximum; inconclusive means response in the unintended direction; inactive means score below 0.9.

The compounds below were run against bovine Gamma-Aminobutyric Acid Type A Receptor BDZ, alpha 1 site (GABARa1), GABRA1 (gene 780973) (UniProt P08219) (assay: NVS_LGIC_bGABARa1: NovaScreen (NVS) Ligand-Gated Ion Channel Assay for bovine Gamma-Aminobutyric Acid Type A Receptor BDZ, alpha 1 site (GABARa1) (AID 2283321)).
Sequence of bovine Gamma-Aminobutyric Acid Type A Receptor BDZ, alpha 1 site (GABARa1), GABRA1 (gene 780973) (P08219 whole entry, looked up): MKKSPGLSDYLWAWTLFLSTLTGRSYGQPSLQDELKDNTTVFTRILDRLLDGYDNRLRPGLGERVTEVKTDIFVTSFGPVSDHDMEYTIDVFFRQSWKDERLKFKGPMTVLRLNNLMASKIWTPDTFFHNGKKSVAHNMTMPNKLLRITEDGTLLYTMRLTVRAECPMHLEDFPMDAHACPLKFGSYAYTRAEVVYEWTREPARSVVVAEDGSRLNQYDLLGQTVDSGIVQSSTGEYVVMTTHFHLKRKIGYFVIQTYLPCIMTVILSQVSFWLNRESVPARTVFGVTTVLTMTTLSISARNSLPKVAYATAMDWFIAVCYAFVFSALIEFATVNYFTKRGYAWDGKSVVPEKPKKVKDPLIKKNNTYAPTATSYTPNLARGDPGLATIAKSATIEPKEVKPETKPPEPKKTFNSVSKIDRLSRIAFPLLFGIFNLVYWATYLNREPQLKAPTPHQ
Procedure, shortened: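 Radioligand competition binding on bovine cortical membranes, 0.75 h, filter-based scintillation counting. Primary single concentration 25 uM in duplicate; actives rerun in concentration-response to 50 uM max. Loss of signal fitted versus DMSO.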
COP(=O)(OC)O/C(C)=C/C(=O)N(C)C was tested, and the outcome was “inactive”.
O=C(Nc1ccccc1-c1ccc(Cl)cc1)c1cccnc1Cl was tested, and the outcome was “inactive”.
In the case of Nc1c(Cl)c(F)nc(OCC(=O)O)c1Cl, the outcome is reported as “inactive”.
With N#CN=C1SCCN1Cc1ccc(Cl)nc1 the outcome was “inactive”.
In the case of COP(=S)(OC)SCn1nnc2ccccc2c1=O, the AC50 is reported as 10.1 µM (active).
In the case of CC1(C)C(C(=O)OC(C#N)c2cccc(Oc3ccccc3)c2)C1(C)C (configuration not stated), the outcome is reported as “inactive”.
In the case of CS(=O)(=O)c1cc(C(F)(F)F)ccc1C(=O)c1cnoc1C1CC1, the outcome is reported as “inactive”.
